Source: PubChem (National Center for Advancing Translational Sciences (NCATS))
Shown are actives, neighbours in structure and some others; about 9.4% of the full set was active somewhere.
ELG1 repair inh – ELG1-dependent DNA repair inhibition. HEK293T ELG1-luciferase reporter, luminescence, 16 h; DNA damage induced by 5-fluorouridine. AID 504467. Potency, µM (titrated, usually from 46.1 µM), without a hit: at the top dose activity change, negative = inhibition, most hits filed as inhibitors. actives 2.3% (n = 330,000); further: on the % scale 0 is the no-effect control and ±100 the full control effect; nearly all actives have a fitted effect of over 55% in size
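HEK293T cells expressing luciferase-tagged ELG1 (2,000/well) received 5-Fluorouridine plus compound or DMSO for 16 hr at 37 °C. Luciferase was read by ONE-Glo luminescence after 30 min at room temperature.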
Rab9 prom act – activators of Rab9 promoter. AID 485297. actives 2.8% (n = 320,000). Potency, µM (highest dose often 9.22 µM), for the others: top-dose activation, negative = inhibition, hits mostly activators. Huh7 Rab9 promoter-luciferase reporter, luminescence, 24 h; further: % of control where 0% means no effect; nearly all actives have a fitted effect of over 60% in size
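Cells were plated at 1500 per well in reduced-serum medium with 10% FBS and left 2 h. Compound in DMSO was then added for 24 h at 37 °C. Reporter signal was read by luminescence after 10 min with luciferase detection reagent.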
NPC1 prom act – activates the NPC1 promoter | Huh7 NPC1 promoter luciferase reporter, 24 h | Potency, µM (series often up to 9.22 µM), for inactives: top-dose activation, most hits filed as activators | actives 2.4% (n = 320,000) | AID 485313; further: % of control where 0% means no effect; nearly all actives have a fitted effect of over 60% in size
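Quantitative HTS used a cell-based reporter: Huh7 cells stably bearing the NPC1 promoter upstream of luciferase were treated with compounds for 24 h, and promoter activation was read as luminescence.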
ELG1 genotox – genotoxicity induction in ELG1-luciferase HEK293T cells | HEK293T ELG1-luciferase reporter, luminescence, 16 h | Potency, µM (top dose mostly 46 µM), for the others: at the top dose activity change, positive = activation, usual class: activators | actives 1.3% (n = 330,000) | AID 504466; further: % of control where 0% means no effect; nearly all actives have a fitted effect of over 60% in size
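Luminescence read-out: rising ELG1-luciferase signal, reflecting elevated ELG1 protein under genetic stress, flags genotoxic compounds. Cells were treated for 16 hr at 37 °C before ONE-Glo detection.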
SMN2 splice enh – SMN2 splice variant enhancement. HEK293 SMN2-luciferase splicing reporter, luminescence, 30-36 h. Potency, µM (highest dose often 46.1 µM), without a hit: at the highest dose activity change, positive = activation, hits mostly activators. actives 2.8% (n = 210,000). AID 1458; further: % of control where 0% means no effect; nearly all actives have a fitted effect of over 55% in size
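HEK293 cells carry an SMN2 […]–luciferase reporter in which exon 7 inclusion puts luciferase in frame. Cells were plated 10-12 h before compound addition, then incubated 30-36 h at 37C. ONE-Glo luminescence was read; sodium butyrate at 4.5 mM final served as control.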
FLuc counter – inhibits or activates purified firefly luciferase, miR-21 counter-screen; actives 6.9% (n = 360,000); purified FLuc, Km substrates, luminescence inhibition; Potency, µM (highest dose often 57.5 µM), inactives show at the top dose activity change, negative = inhibition, hits mostly inhibitors; AID 588342;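 further: plate controls were vehicle for no effect and reference inhibitor for full effect; nearly all actives have a fitted effect of over 55% in size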
Target sequence (P08659 whole entry, looked up): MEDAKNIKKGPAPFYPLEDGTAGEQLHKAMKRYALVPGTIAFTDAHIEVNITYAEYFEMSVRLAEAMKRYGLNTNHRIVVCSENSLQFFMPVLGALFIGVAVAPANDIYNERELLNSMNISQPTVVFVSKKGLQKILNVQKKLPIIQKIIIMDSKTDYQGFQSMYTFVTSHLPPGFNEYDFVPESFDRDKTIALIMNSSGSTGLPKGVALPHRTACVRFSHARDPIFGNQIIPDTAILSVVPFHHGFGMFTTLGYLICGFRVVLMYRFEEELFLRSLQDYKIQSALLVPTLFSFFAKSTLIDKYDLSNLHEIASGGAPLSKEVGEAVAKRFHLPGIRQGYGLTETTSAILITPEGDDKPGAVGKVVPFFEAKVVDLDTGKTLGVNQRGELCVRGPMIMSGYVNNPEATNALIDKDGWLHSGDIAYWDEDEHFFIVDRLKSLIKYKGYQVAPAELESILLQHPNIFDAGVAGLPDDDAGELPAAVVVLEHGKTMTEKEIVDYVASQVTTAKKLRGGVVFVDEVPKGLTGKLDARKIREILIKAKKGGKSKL
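Purified P. pyralis luciferase (10nM final) with 10uM D-luciferin and 10uM ATP (Km levels) in 50mM Tris acetate pH 7.5, 10mM Mg acetate, 0.01% Tween-20, 0.05% BSA; qHTS 6-point titration, ~60 µM downward; luminescence read.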
The depositor's hits bear a star; ? = inconclusive; · = no result given; [ ] = remark or other dose. The call rests on the fitted dose curve; in most records, active means well fitted curve in the direction sought with a large enough effect; inconclusive means small, poorly fitted or top-dose-only effect, or another doubt; inactive means no such curve, though single readings can be large; an effect the other way counts as inactive or inconclusive. Potency means the concentration at half of the fitted maximal effect.

SMILES	ELG1 repair inh	Rab9 prom act	NPC1 prom act	ELG1 genotox	SMN2 splice enh	FLuc counter
COc1cc(C(C(=O)NC2CCCCC2)N(C(=O)Cc2c[nH]c3ccccc23)c2ccccc2C)cc(OC)c1OC (centres undefined)	0%	-8%	-6%	-2%	-7%	0%
O=C1C(C=Nc2ccccc2)=C(O)c2ccccc21	?	1.6µM*	3.2µM*	?	16µM*	0.54µM*
CCOC(=O)Cc1c(C)nc2cc(-c3ccc(C)cc3)[nH]n2c1=O	?	27%	18%	?	?	?
Cc1cccc(NC(=O)C2CCN(S(=O)(=O)c3ccc(F)cc3)CC2)c1C	·	·	·	·	-17%	-11%
Cc1nn(-c2ccccc2)c(Cl)c1/C=C1\SC(=S)NC1=O	?	0%	-5%	-12%	-3%	-19%
Clc1cccc(-n2ncc3c(N4CCCCCC4)ncnc32)c1	·	·	·	·	·	1.7µM*
CCOc1ccc(OCCSc2nc3ccccc3[nH]2)cc1	-21%	2%	2%	8%	-111%	?
O=C(CCn1c(=O)c2sccc2n(Cc2cccc(F)c2)c1=O)NCc1ccc2c(c1)OCO2	·	·	·	·	1%	-1%
COc1ccc(CCNC(=O)c2nc(SCc3ccc(F)cc3)ncc2Cl)cc1OC	·	·	·	·	-39%	?
Cc1[nH]c2ccccc2c1C(=O)/C=C/c1ccccc1Cl	?	3.2µM*	3.2µM*	?	11µM*	8.5µM*
Cc1ccc(S(=O)(=O)Cc2nc(-c3ccc(C(=O)NCc4ccccc4F)cc3)oc2C)cc1	·	·	·	·	·	-11%
CCOC(=O)C1CCCN(C(=O)c2ccc(C)c(NC(=O)c3nsc4ccccc34)c2)C1 (centres undefined)	·	·	·	·	·	-15%
CCCCOc1ccc(S(=O)(=O)NCc2csc(-c3ccc(OC)cc3)n2)cc1	·	·	·	·	1%	-13%
CN(C(=O)c1ccco1)c1nc(-c2ccc(F)cc2)cs1	?	2.8µM*	3.5µM*	?	·	2.7µM*
O=C(Nc1cccc(Cl)c1)Nc1cccc(Cl)c1	-28%	11%	13%	-3%	-12%	?
O=C(CSc1ncnc2nc[nH]c12)N1CCN(c2ccc(Cl)cc2)CC1	18µM*	-4%	2%	-9%	-55%	2%
COc1ccc(OCCOCCOc2ccc(C)cc2[N+](=O)[O-])cc1	15%	-6%	0%	0%	2%	?
Cc1c(C)c(C)c(CC2(C)CSC2)c(CC2(C)CSC2)c1C	·	·	·	·	-12%[9.22 µM]	·
COc1ccc(CN(CCC(c2ccc(F)cc2)C2CCOC(C)(C)C2)C(=O)c2ccco2)cc1 (centres undefined)	10µM*	-3%	0%	-12%	-32%	4%
CCOC(=O)c1sc(NC(=O)C2CC2)cc1C	8%	19%	8%	6%	5%	?
CCOC(=O)c1sc(N(Cc2ccccc2)C(=O)COC(=O)c2ccccc2O)nc1C	23%	1%	7%	?	6%	?
COc1ccccc1NC(=O)N1CCCC1C(=O)NCc1ccccc1F (centres undefined)	19%	-8%	1%	13%	6.3µM*	-2%
CC(=O)c1ccc(N2CCN(C(=O)c3nn(Cc4ccccc4)c(=O)c4ccccc34)CC2)cc1	9.2µM*	13%	2%	-10%	5%	-14%
Cc1cccc2nc(-c3ccccc3)nc(N[C@@H](CO)c3ccccc3)c12	9.2µM*	-4%	0%	-12%	-102%	0%
COc1cc2c(cc1OC)-c1cc(NC3CCCCCCC3)nc(=O)n1CC2	0%	1%	-3%	14%	-1%	?
SMILES	ELG1 repair inh	Rab9 prom act	NPC1 prom act	ELG1 genotox	SMN2 splice enh	FLuc counter
O=C(NCc1ccccn1)c1cc(-c2ccc(Cl)cc2)nc2ccccc12	?	-1%	3%	-6%	16%	5.4µM*
COc1ccc(-c2cc3nc(C)cc(C)n3n2)cc1	?	3.5µM*	3.2µM*	?	10µM*	7.6µM*
CC(=O)Nc1sc2c(c1C(N)=O)CCC2	-21%	0%	2%	-3%	3%	1%
CCOC(=O)c1cnn(-c2cc(C)nc3c(-c4ccccc4)c(C)nn23)c1N	-1%	3%	1%	-3%	12%	-3%
Cc1csc(NC(=O)Cc2c[nH]c3ccccc23)n1	?	28%	3%	?	-3%	?
COc1cccc(OC(=O)CSc2nnc(-c3ccc4c(c3)OCO4)o2)c1	·	·	·	·	·	-5%
COc1cc2c(cc1OC)-c1cc(NC3CC3)nc(=O)n1CC2	?	3%	-2%	?	14µM*	3%
Cc1ccc(-n2nnc(-c3cc4ccccc4n3C)n2)cc1	?	1.6µM*	2.8µM*	?	·	0.85µM*
O=C1c2ccccc2C(=O)c2c1ccc1c(=O)n(C3CCCCC3)[nH]c21	21µM*	1%	-2%	-4%	27%	?
S=C(c1ccc(-c2cccc(Cl)c2)o1)N1CCCCC1	?	2.5µM*	3.5µM*	?	11µM*	2.7µM*
C=CC1=C2C=C(C3CC3)N(CCCOC(C)C)C=C2C(=O)C(C)(OC(=O)c2ccco2)C1=O (centres undefined)	·	·	·	·	0%[9.22 µM]	·
O=C(N/N=C/c1ccncc1)c1cc([N+](=O)[O-])cc([N+](=O)[O-])c1O	6%	-10%	-4%	3%	11%	27µM*
Nn1c(SCC(=O)Nc2nnc(-c3ccccc3)o2)nnc1C1CC1	8%	-2%	11%	-1%	·	8.5µM*
Cc1cccc(N2CC(c3nc4ccccc4n3CCC3CCCCC3)CC2=O)c1 (centres undefined)	·	·	·	·	·	-1%
COc1cccc(C(=O)Nc2cccc(-c3nnc(-c4ccco4)o3)c2)c1	23µM*	10%	0%	-32%	-25%	19µM*
COc1ccccc1-c1nnc(C2CCN(S(=O)(=O)c3ccc(CC(C)C)cc3)CC2)o1	·	·	·	·	-36%	-10%
CCOc1cc2[nH]c(=O)n(CCC(=O)N3CCN(c4cccc(Cl)c4)CC3)c(=O)c2cc1OCC	·	·	·	·	·	-2%
Cc1ccc(C(=O)Nc2cccc(O)c2)cc1S(=O)(=O)N1CCCCCC1	?	?	29%	6%	-5%	15µM*
